Assay outcomes (PubChem)
Rows were chosen to be rich in hits. Some 2.3% of all compounds tested hit in one or more screens of this group.
Coupling enz = inhibits coupling enzyme system, counter-screen for aldolase hits. coupling enzyme system counterscreen, AmpLite Red fluorescence. activity change, negative = inhibition, % at 58.2 µM, hits read low. hit rate 0.67% among 290,000; in the data active = activity change below about -30%
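Fluorescence at 525 nm excitation and 598 nm emission measured inhibition of the coupled detection system without aldolase. Compounds (at 57.5 uM final) were preincubated 10 min at room temperature with coupling enzyme reagent before a 20 min substrate/AmpLite Red step.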
Tau fluor counter = counter-screen for tau fibril formation inhibitors | Potency, µM (series often up to 57.7 µM), without a hit: top-dose activity change, negative = decrease | tau K18 P301L Alexa594 fluorescence, heparin fibrillization | hit rate 0.93% among 280,000; also: potency is read from the fitted curve at half-maximal effect; nearly all actives have a fitted effect of over 55% in size
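Human K18 P301L tau (15 uM unlabeled plus 0.24 uM Alexa 594-labeled, final) in 100 mM sodium acetate pH 7 was mixed with compound and 20 uM heparin and incubated 6 hr at 37 C.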
USP1 inh = blocks the human USP1/UAF1 deubiquitinase complex; hit rate 0.23% among 390,000; Potency, µM (top dose mostly 57.1 µM), without a hit: at the highest dose activity change, negative = inhibition, usual class: inhibitors; recombinant USP1/UAF1, Ub-Rhodamine cleavage fluorescence; also: potency is read from the fitted curve at half-maximal effect; nearly all actives have a fitted effect of over 60% in size
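High-throughput fluorogenic screen: 1nM USP1/UAF1 complex, Ub-Rho substrate 150nM final, 50mM HEPES pH 7.8 with 0.5mM EDTA, 0.1 mg/ml BSA, 1mM TCEP and 0.01% Tween-20.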
Tau ThT inhib = inhibitors of human tau fibril formation, thioflavin T binding; AID 1460; recombinant tau K18 P301L (four-repeat tau fragment), heparin-induced fibrillization, ThT fluorescence; hit rate 2.1% among 270,000; Potency, µM (doses to about 57.4 µM), for the others: at the highest dose activity, negative = inhibition, hits mostly inhibitors; P10636; also: potency is read from the fitted curve at half-maximal effect; nearly all actives have a fitted effect of over 55% in size
Target sequence (P10636 561-689 P618L limits assumed): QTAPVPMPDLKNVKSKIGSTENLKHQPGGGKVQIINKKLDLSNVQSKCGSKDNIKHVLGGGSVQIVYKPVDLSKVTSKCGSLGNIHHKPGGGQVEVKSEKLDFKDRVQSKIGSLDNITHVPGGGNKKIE
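Aggregation was driven by heparin (20 uM final) acting on recombinant tau […] bearing P301L in 100 mM sodium acetate pH 7; fibrils were detected with Thioflavin T.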
Tau fibril FP = tau fibrillization inhibition (FP); P10636; K18 P301L tau heparin fibrillization, Alexa594 FP, 6 h; Potency, µM (series often up to 57.7 µM), for inactives: top-dose activity, negative = inhibition, actives largely listed as inhibitors; hit rate 0.39% among 280,000; AID 1468; also: potency is read from the fitted curve at half-maximal effect; nearly all actives have a fitted effect of over 55% in size
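Read-out: fluorescence polarization of Alexa 594-labeled tau (0.24 uM), 555 nm excitation, 632 nm emission. Mixtures held 15 uM unlabeled K18 P301L, compound and 20 uM heparin, pH 7 acetate buffer, incubated 6 hr at 37 C.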
* marks the source's active call; other numbers are inactive results; [ ] = dose if it differs, or a comment. Unless noted, calls follow the shape of the dose curve; as a rule, active = well fitted curve in the direction sought with a large enough effect; inconclusive = small, poorly fitted or top-dose-only effect, or another doubt; inactive = no such curve, though single readings can be large; an effect the other way counts as inactive or inconclusive. % is scaled to controls: 0 for no effect and ±100 for the full control effect.

`Cc1cccc(-n2nc(C)c(C(=O)Nc3cc(C)ccc3C)c2-n2cccc2)c1` gave Tau fluor counter -8%, USP1 inh -29%, Tau ThT inhib -9% and Tau fibril FP 6%.
For CCOC(=O)C1CCCN(C(=O)Cn2nc(C)n3nc(-c4ccccc4)cc3c2=O)C1 (configuration not stated) the results were USP1 inh -19%.
For Nc1[nH]c(=O)[nH]c(=O)c1N=Nc1cccc(Cl)c1 the results were Coupling enz 2, Tau fluor counter 0%, USP1 inh -8%, Tau ThT inhib 7% and Tau fibril FP 0%.
Cc1ccc(CNc2nc(C)cs2)cc1 was read as Coupling enz 0 and USP1 inh -16%.
For COC(=O)C1=C(C(=O)OC)SC(=C2C(=S)C(C)(C)N(C(=O)C(C)C)c3ccccc32)S1 the results were Coupling enz -1, Tau fluor counter inconclusive, USP1 inh -19%, Tau ThT inhib 1µM* and Tau fibril FP inconclusive.
For O=C(OCn1ncc(Cl)c(Cl)c1=O)c1ccccc1Cl the results were Coupling enz 1, Tau fluor counter -14%, USP1 inh -23%, Tau ThT inhib 14µM* and Tau fibril FP -20%.
`Cc1ccc(C(=O)Nc2ccc(C(=O)N/N=C/c3c[nH]c4ccccc34)cc2)cc1` gave Coupling enz -2, Tau fluor counter 14µM*[quencher], USP1 inh -12%, Tau ThT inhib 13µM* and Tau fibril FP 11%.
For Cc1ccc2c(C(=O)CN3CCN(C(=O)c4ccco4)CC3)c(C)[nH]c2c1 the results were Coupling enz 0, Tau fluor counter -9%, USP1 inh 0%, Tau ThT inhib -9% and Tau fibril FP 0%.
`CCOC(=O)c1ccc(NC(=O)c2ccccc2[N+](=O)[O-])cc1` gave Coupling enz 1, Tau fluor counter -9%, USP1 inh -22%, Tau ThT inhib -7% and Tau fibril FP -5%.
Screening Cc1cc2c(cc3c(SCC(=O)Nc4cccc(Cl)c4C)nnc(C)n32)o1 returned Tau fluor counter -16%, USP1 inh -13%, Tau ThT inhib inconclusive and Tau fibril FP -7%.
Screening O=C(Nc1nc2ccccc2s1)c1cccc(S(=O)(=O)N2CCc3ccccc32)c1 returned Coupling enz 1, Tau fluor counter inconclusive, USP1 inh -19%, Tau ThT inhib 3% and Tau fibril FP inconclusive.
`COc1cccc2c1C(=O)c1c(O)c3c(c(O)c1C2=O)CC(O)(C(C)=O)CC3OC1CC(O)C(O)C(C)O1` (configuration not stated) gave USP1 inh 25µM*.
For Cc1c(CBr)[n+](=O)c2c(n1[O-])C(Br)CCC2Br (configuration not stated) the results were Coupling enz -5, Tau fluor counter -28%, USP1 inh -4%, Tau ThT inhib 25µM* and Tau fibril FP inconclusive.
`O=S(=O)(/N=C/c1c(O)ccc2ccccc12)c1ccccc1` gave Coupling enz -36* and USP1 inh -18%.
`COC(=O)/C(=C1/Oc2ccc(C(C)(C)C)cc2S1)C(F)(F)F` gave Coupling enz -3, Tau fluor counter -6%, USP1 inh -4%, Tau ThT inhib -15% and Tau fibril FP -12%.
CC1=C(C#N)C(=O)NC(=O)/C1=C\c1ccc(-c2cc(C)c(C)cc2[N+](=O)[O-])o1 was read as Coupling enz 1, Tau fluor counter inconclusive, USP1 inh inconclusive, Tau ThT inhib 25µM* and Tau fibril FP inconclusive.
COCOCCn1cc(CN2CCS(=O)(=O)N(Cc3ccc(-c4ccc(F)cc4)cc3)C(C(C)C)C2=O)nn1 (configuration not stated) was read as USP1 inh -15%.
Screening N#CC1CC(c2ccc([N+](=O)[O-])cc2)=NN1c1ccc([N+](=O)[O-])cc1 (configuration not stated) returned Coupling enz 0, Tau fluor counter inconclusive, USP1 inh inconclusive, Tau ThT inhib 3.2µM* and Tau fibril FP 13%.
O=C(/C=C/c1ccc(-c2ccccc2[N+](=O)[O-])o1)c1ccccc1 was read as Coupling enz -25, Tau fluor counter inconclusive, USP1 inh inconclusive, Tau ThT inhib 18µM* and Tau fibril FP 5%.
`CCc1ccc(NC(=O)C(=O)NCc2ccccn2)cc1` gave Coupling enz 2, Tau fluor counter -6%, USP1 inh 3%, Tau ThT inhib -10% and Tau fibril FP -12%.
For CC(=O)CSc1nc2cc3c(cc2cc1C#N)OCCO3 the results were Coupling enz -43*, Tau fluor counter inconclusive, USP1 inh 8%, Tau ThT inhib 1.6µM* and Tau fibril FP 15%.
`Cn1c(O)c(C2=c3ccccc3=NC2=O)sc1=Nc1ccc(Cl)cc1` gave Coupling enz 2, Tau fluor counter inconclusive, USP1 inh -20%, Tau ThT inhib 10µM* and Tau fibril FP 15%.
`CN(C)c1ccc(C(=O)/C=C/c2ccco2)cc1` gave Coupling enz -2, Tau fluor counter -26%, USP1 inh 0%, Tau ThT inhib 10µM* and Tau fibril FP -5%.
For COC(=O)[C@@]1(Cc2ccc(OC)cc2)[C@H]2c3cc(C(=O)N4CCCC4)n(CCc4ccc(O)c(O)c4)c3C[C@H]2CN1C(=O)c1ccccc1 the results were Coupling enz -4, Tau fluor counter -25%, Tau ThT inhib inconclusive and Tau fibril FP -4%.
Screening COc1ccc(CNC(=O)c2cc3cccc4c3n2CC(C)S4)c(OC)c1 (configuration not stated) returned Tau fluor counter -28%, USP1 inh -32%, Tau ThT inhib 1% and Tau fibril FP -8%.
CC(=O)NN1C(=O)c2ccc3c4c(ccc(c24)C1=O)C(=O)N(NC(C)=O)C3=O was read as Coupling enz -32* and USP1 inh -15%.
`Cc1ccc(-c2nn(-c3ccccc3)cc2/C=C2\SC(=S)N(CC(=O)O)C2=O)cc1` gave Coupling enz 8, Tau fluor counter -12%, USP1 inh -17%, Tau ThT inhib 18µM* and Tau fibril FP -4%.
`COc1cc(C(c2c(C)[nH][nH]c2=O)c2c(C)[nH][nH]c2=O)ccc1OC(=O)c1cccc([N+](=O)[O-])c1` gave Coupling enz -16, Tau fluor counter inconclusive, USP1 inh -5%, Tau ThT inhib inconclusive and Tau fibril FP -1%.
COc1ccc(N2CSC3=C(C#N)C(c4ccc(OC)c(OC)c4)CC(=O)N3C2)c(OC)c1 (configuration not stated) was read as Coupling enz -43*, Tau fluor counter inconclusive, USP1 inh inconclusive, Tau ThT inhib 7.9µM* and Tau fibril FP 16µM*.
For COc1cccc(NC(=O)CSc2nc(=O)[nH]c3c2CCCC3)c1 the results were Tau fluor counter -8%, USP1 inh -20%, Tau ThT inhib -7% and Tau fibril FP -13%.
Screening Cc1ccc(NC2=C(Cl)C(=O)c3ccccc3C2=O)cc1 returned Coupling enz -22, Tau fluor counter inconclusive, USP1 inh -23%, Tau ThT inhib 2.2µM* and Tau fibril FP inconclusive.
